Our source for the inhibition values is PubChem BioAssay AID624255 (Broad Institute, 2012).

Among all 77,000 compounds or so, about 4,600 (6%) were called active. Another 1% or so got no clear call; they are omitted. This is one part of a sample in which actives are shown more often than they occur. Values without a mark were called inactive.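 How the source made its calls: active means mean inhibition above about 93%, with at least 55% of replicates each passing it (limit read from the data, passing the limit was not always enough); inconclusive means only one of those two conditions holds; inactive means neither condition holds.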

As usually defined, the inhibition is the relative decrease from the control value, in per cent.

The experiment in a line: T. cruzi intracellular proliferation inhibitors, primary screen, cell-based, beta-gal Tulahuen parasites, NIH3T3 host, luminescence (AID 624255). The settings on record: T. cruzi beta-gal in NIH3T3, GalScreen luminescence, 90 h; at 8.34 µM; active compounds read high.
For `CCNC(=O)[C@@H]1[C@@H](CO)[C@@H]2Cn3c(ccc(-c4ccncc4)c3=O)[C@@H]2N1Cc1cc(F)ccc1F`, the inhibition was 80.1%.

With `COc1ccccc1C#Cc1cnc2c(c1)C(=O)N([C@@H](C)CO)C[C@@H](C)[C@@H](CN(C)C(=O)CN(C)C)O2`, the inhibition was -91.1%.

Turning to `C[C@@H]1CCCCO[C@@H](CN(C)CC2CC2)[C@H](C)CN([C@H](C)CO)C(=O)c2cc(NC(=O)C3CCCCC3)ccc2O1`, the inhibition was 102% (active).

For the compound `COc1ccc(NC(=O)N(C)C[C@@H]2OCCCC[C@H](C)Oc3ccc(NS(=O)(=O)c4c(C)noc4C)cc3C(=O)N([C@@H](C)CO)C[C@@H]2C)cc1`, the inhibition was 52.5%.

For `CNC[C@H]1OCCCC[C@@H](C)Oc2ccc(NS(C)(=O)=O)cc2C(=O)N([C@@H](C)CO)C[C@H]1C`, the inhibition was 61.9%.

Turning to `O=C(C[C@H]1C[C@H]2c3cc(NC(=O)C4CCOCC4)ccc3O[C@H]2[C@@H](CO)O1)NCC1CC1`, the inhibition is -5.99%.

Turning to `N#Cc1cccc(-c2ccc([C@H]3[C@H](CO)N4CCCCN(C(=O)Nc5cccc(F)c5)C[C@@H]34)cc2)c1`, the inhibition is 105% (active).

Take `OC[C@H]1[C@H](c2ccc(-c3ccccc3F)cc2)[C@H]2CN(Cc3cncnc3)CCCCN21`: the inhibition was 69.5%.

Consider `C[C@H](CO)N1C[C@H](C)[C@H](CN(C)Cc2ccc(-c3ccccc3)cc2)Oc2ccc(NC(=O)Nc3ccc(F)cc3)cc2CC1=O`, for which the inhibition is 100% (active).

Consider `C[C@@H]1CN([C@@H](C)CO)C(=O)CCCn2nncc2CO[C@@H]1CN(C)Cc1ccccc1`, for which the inhibition was -1.5%.

On to `C[C@@H]1CN([C@H](C)CO)C(=O)c2cc(NC(=O)Nc3ccc4c(c3)OCO4)ccc2O[C@H]1CN(C)Cc1ccc(-c2ccccc2)cc1`, for which the inhibition was 70.1%.

For `CN(C)C(=O)c1ccc(-c2ccc([C@H]3[C@H](CO)N4CCCCN(S(C)(=O)=O)C[C@@H]34)cc2)cc1`, the inhibition is 83.3%.

Regarding `N#C[C@@H]1[C@H](c2ccc(C#Cc3ccccc3F)cc2)[C@H](CO)N1C(=O)C1CCCCC1`, the inhibition is 83.3%.

`COc1ccc(-c2ccc([C@@H]3[C@@H](CO)N4CCCCN(C(=O)NC(C)C)C[C@H]34)cc2)cc1`: the inhibition is 73.2%.

Take `C[C@H](CO)N1C[C@H](C)[C@H](CN(C)Cc2ccccc2)OCCCC[C@H](C)Oc2ccc(NC(=O)c3ccccc3)cc2C1=O`: the inhibition is 71.5%.

`N#C[C@@H]1N[C@@H](CO)[C@@H]1c1ccc(C#Cc2ccccc2F)cc1`: the inhibition is 79.1%.

`O=C(Cc1ccccc1)N1CC[C@H]2[C@H](CO)Nc3ccc(-c4ccccc4F)cc3[C@H]21`: the inhibition was 111% (active).

With `O=C(C[C@H]1CC[C@H]2[C@@H](COC[C@H](O)CN2CCC(F)(F)F)O1)N1CCC(Cc2ccccc2)CC1`, the inhibition is 65.1%.

For `CN1C(=O)c2cc(NC(=O)Cc3cccs3)ccc2OC[C@@H]2O[C@@H](CC(=O)N[C@@H]3CCN(Cc4ccccc4)C3)CC[C@H]21`, the inhibition is 50.2%.

For the compound `O=C(NC[C@@H]1[C@@H](c2ccccc2)[C@H](CO)N1C(=O)C1CCC1)NC1CCCC1`, the inhibition is -28.8%.

On to `C[C@H](O)C#Cc1ccc([C@@H]2[C@@H](CO)N3CCCCN(C(=O)c4ccncc4)C[C@@H]23)cc1`, for which the inhibition is 15.2%.

On to `CNC[C@@H]1OCCCC[C@@H](C)Oc2ccc(NS(C)(=O)=O)cc2C(=O)N([C@H](C)CO)C[C@@H]1C`, for which the inhibition was 4.76%.

As to `COc1cccc(C(=O)Nc2ccc3c(c2)C(=O)N(C)C[C@@H](OC)[C@@H](C)CN(C)[C@@H](C)CO3)c1`, the inhibition was -27.6%.

For the compound `O=C(Nc1ccccc1F)N1CCCCN2[C@H](CO)[C@@H](c3ccc(-c4cccnc4)cc3)[C@H]2C1`, the inhibition is 104% (active).

As for `O=C(C[C@@H]1C[C@@H]2c3cc(NC(=O)NC4CCCC4)ccc3O[C@@H]2[C@@H](CO)O1)NCc1ccccc1`, the inhibition was 52.2%.

In the case of `CO[C@H]1CN(C)C(=O)c2ccc(NC(=O)C3CC3)cc2OC[C@@H](C)N(C(=O)CN2CCOCC2)C[C@H]1C`, the inhibition was -43.7%.
